This is part of a sample that, as a whole, favours compounds with a hit. Of some 83,000 tested, about 20% had one in any assay.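 How to read the values: 0–100, growth inhibition (40 = 60% inhibited); 0, no net growth; -100 to 0, cell death (-40 = 40% of starting cells died; -100 = all dead).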 Unmarked numbers belong to inactive results. Active and inactive are the calls of the source. The calls were made as follows: active = growth percent below 10; inactive = the rest.
Legend:
Assay in all cases: NCI-60 one-dose screen, 48 h (100 = growth as untreated, 0 = no growth, -100 = all killed)
SK-MEL-2 melanoma = conditions: 10 µM unless noted
EKVX NSCLC = conditions: 10 µM unless noted
SN12C renal = conditions: 10 µM unless noted
UO-31 renal = conditions: 10 µM unless noted
TK-10 renal = conditions: 10 µM unless noted
ACHN renal = conditions: 10 µM unless noted
CAKI-1 renal = conditions: 10 µM unless noted
CCRF-CEM leukemia = conditions: 10 µM unless noted
MOLT-4 leukemia = conditions: 10 µM unless noted
SR leukemia = conditions: 10 µM unless noted
RPMI-8226 leukemia = conditions: 10 µM
OVCAR-8 ovarian = conditions: 10 µM unless noted
OVCAR-5 ovarian = conditions: 10 µM unless noted
OVCAR-4 ovarian = conditions: 10 µM unless noted
IGROV1 ovarian = conditions: 10 µM unless noted
OVCAR-3 ovarian = conditions: 10 µM unless noted
HS 578T breast = conditions: 10 µM unless noted
NCI/ADR-RES ovarian = conditions: 10 µM unless noted
A498 renal = conditions: 10 µM unless noted
SK-OV-3 ovarian = conditions: 10 µM

SMILES	growth (SK-MEL-2 melanoma)	growth (EKVX NSCLC)	growth (SN12C renal)	growth (UO-31 renal)	growth (TK-10 renal)	growth (ACHN renal)	growth (CAKI-1 renal)	growth (CCRF-CEM leukemia)	growth (MOLT-4 leukemia)	growth (SR leukemia)	growth (RPMI-8226 leukemia)	growth (OVCAR-8 ovarian)	growth (OVCAR-5 ovarian)	growth (OVCAR-4 ovarian)	growth (IGROV1 ovarian)	growth (OVCAR-3 ovarian)	growth (HS 578T breast)	growth (NCI/ADR-RES ovarian)	growth (A498 renal)	growth (SK-OV-3 ovarian)
O=C(N/N=C/c1ccc(OC(F)F)c(OC2CCCC2)c1)c1cnn2c1NC(c1ccccc1)C2 (stereo unspecified)	90.7%	91.5%	87.1%	65.1%	91.9%	82.3%	62.6%	78.7%	54.7%	37.4%	73.9%	90.4%	93.7%	61.3%	83.4%	78.9%	69.2%	72.8%	–	–
CCCCCCCC/C=C\CCCCCCCCOc1cccc(CC(=O)NCC[N+]2(C)CCOCC2)c1	104%	94.6%	81.5%	82.1%	75.1%	94%	70.1%	61.6%	72.1%	55.7%	96.4%	93.8%	65.5%	90.3%	0.48% (active)	98.7%	80.9%	112%	–	–
COc1ccc(-c2[nH]ncc2Nc2cc(OC)c(OC)c(OC)c2)cc1	66.4%	49.4%	45.4%	46.8%	62%	55.7%	36.1%	39.9%	–	116%	33.2%	58.1%	–	51.2%	43%	5.17% (active)	49.8%	–	48.7%	18.4%
COc1cc(-c2nc3ccccc3o2)cc(CN2CCN(c3ccccc3)CC2)c1O	75%	71.8%	66.2%	43.8%	117%	73.6%	84.9%	–	92.5%	45.1%	53.2%	78.3%	117%	84.6%	86.8%	63.7%	110%	69.4%	77.6%	116%
O=C(CCc1nnc2sc(-c3ccccc3)nn12)c1nc2ccccc2[nH]1	104%	99.5%	86.6%	77.5%	108%	101%	103%	–	78.4%	69.6%	83%	97.2%	116%	98.7%	96.8%	116%	102%	92.5%	80.4%	107%
C=C[C@H]1C[C@@H]2C[C@@H]3[C@H]4C/C=C\C(=O)NCCCC5NC(=O)C(=C(O)/C=C/[C@@H]4CC(=O)[C@H]3[C@@H]2[C@H]1C)C5=O (stereo partly specified)	-54% (active)	61.6%	-60.7% (active)	-87.4% (active)	-94.5% (active)	-93.3% (active)	29%	–	-68.9% (active)	-55.9% (active)	-54.5% (active)	-84.7% (active)	-92.7% (active)	-78.1% (active)	-62.8% (active)	-95.3% (active)	–	–	-93.5% (active)	-100% (active)
O=[N+]([O-])c1ccc2nc(N/N=C/c3ccc(O)cc3)sc2c1	-0.896% (active)	85.5%	54.7%	27.5%	54%	47%	23.2%	–	24%	18.2%	28.3%	59.9%	113%	56%	46.6%	51.3%	83.5%	81.7%	91.5%	82.4%
COC(=O)[C@@]12CC[C@@H](C)[C@]3(C[C@@H](c4ccoc4)OC3=O)[C@H]1CC[C@@H]1O[C@@]12C	96.9%	94.8%	98.8%	78.9%	103%	105%	94.4%	107%	110%	110%	110%	102%	91.4%	104%	103%	110%	98.7%	102%	–	–
COc1cc(OCc2cccc(-c3ccc(C(O)c4nccs4)cc3)c2C)cc(OC)c1C=O (stereo unspecified)	60.4%	43%	61.8%	22.9%	27.7%	25.2%	2.55% (active)	37.2%	21.2%	53.1%	22.1%	59.8%	16.5%	15.9%	21%	48.1%	67.1%	–	–	–
COc1ccc(/C=C2\SC(=O)N(CN3CCN(c4cc5c(cc4F)c(=O)c(C(=O)O)cn5C4CC4)CC3)C2=O)cc1	101%	97.4%	108%	80.2%	104%	111%	94.1%	111%	116%	102%	99.9%	98.5%	108%	104%	113%	110%	108%	103%	–	–
CCN(CC)c1ccc2c(c1)OS(=O)(=O)N=C2	113%	88%	100%	82.6%	101%	102%	94.7%	106%	110%	93.3%	104%	107%	99.9%	97.9%	97.5%	114%	110%	95.6%	–	–
CCCCc1ccc(C(O)(CCN2CC3CCC(CC3)C2)c2ccccc2)cc1 (stereo unspecified)	98%	87.4%	95.7%	65.3%	104%	94.5%	92.6%	–	80.9%	68%	72.2%	104%	90.9%	97%	95.2%	91.9%	–	98.3%	77%	91.2%
N#Cc1c(-c2cccc(F)c2)cc(-c2ccc(Br)s2)[nH]c1=O	60%	89.3%	92.4%	74.1%	108%	91.9%	49.8%	90.7%	82.6%	40.7%	73.9%	83.3%	102%	92%	67.3%	39.5%	69%	–	–	–
O=c1ccc2ccccc2o1	101%	109%	109%	89.9%	98.3%	93.8%	89.7%	87.4%	–	–	–	105%	104%	–	111%	111%	105%	105%	96.4%	111%
COC(=O)c1c2c(c(C)[n+]([O-])c1C)C(=O)C(NCc1ccc(O)cc1)=CC2=O	-12.5% (active)	-34.5% (active)	-89.9% (active)	6.95% (active)	74.1%	8.06% (active)	7.36% (active)	6.08% (active)	-1.35% (active)	11.1%	-2.15% (active)	5.26% (active)	-17% (active)	-97.4% (active)	-45% (active)	-33.1% (active)	-22.5% (active)	-6.46% (active)	–	–
O=C1/C(=C/c2ccc(Cl)cc2)N=C(c2ccccc2)N1CCc1cccs1	69.5%	72.1%	45.6%	48.4%	54.8%	43%	58.1%	85.9%	–	–	76.1%	36.1%	30.5%	62.1%	55.3%	79.9%	67.7%	56.7%	72.7%	105%
O=c1onc(-c2ccccc2)c2ccccc12	118%	121%	101%	97.8%	114%	112%	98.5%	–	98.9%	101%	98.4%	103%	116%	106%	113%	113%	–	103%	83.1%	112%
COc1ccc2nc(-n3nc(C)cc3C)c(-n3nc(C)cc3C)nc2c1	111%	91.7%	104%	86.5%	113%	113%	93.4%	–	–	95%	102%	126%	103%	111%	113%	126%	–	100%	96.7%	113%
O=c1c2cc(F)ccc2oc2c(NCCNCCO)nc3ccccc3c12	84.7%	50.9%	37.7%	37.1%	71.3%	19.1%	30.2%	30.9%	–	-28.7% (active)	32.1%	34.1%	60.6%	37.3%	37%	55%	67.1%	–	–	–

Source: PubChem BioAssay (NCI)
